Screening results as filed in PubChem.
Hits are enriched below; roughly 1.5% of the tested compounds scored in any of these assays.
Casp6 inh = inhibitors of human caspase-6. P55212. purified caspase-6, Z-VEID-R110 cleavage fluorescence. inhibition, % at 12.5 µM. 350,000 tested, 0.53% active. AID 686996;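 active = mean inhibition across replicates at least about 35%, with every replicate also reaching that limit, limit read from the data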;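 also: 0% = median of neutral control wells and 100% = no fluorescence left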
AF4-AF9 inh = inhibitors of human MLL-AF4/AF9 interaction; P42568; AlphaScreen, biotin-AF4 peptide binding to FLAG-AF9; inhibition, % at 10 µM; 350,000 tested, 0.47% active; AID 651704;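 active = every replicate reaching a set inhibition limit, whatever the replicate mean, cut at about 25% in these data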;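 also: 0% = plate neutral control median and 100% = total signal loss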
NSD2 HMT inh = NSD2 (human) methyltransferase inhibition; O96028; 310,000 tested, 0.54% active; NSD2 peptide methylation, AlphaScreen, 120 min; inhibition, % at 12.5 µM; in the data active = inhibition above about 50%
miR-122 sensor = inhibitors of miR-122 in Huh7 cells; Huh7 miR-122 Renilla luciferase sensor, 48 h; neutral wells = 0, positive control = 100; activation (reporter increase), % at 12.5 µM; 340,000 tested, 0.3% active; AID 602342;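 active = mean replicate activation score at least 90 and every replicate individually at or above 90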;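 also: higher luciferase means less miR-122 activity so hits act as miR-122 inhibitors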
RAD52 anneal inh = RAD52 (human) annealing inhibition | P43351 | recombinant RAD52 DNA annealing, FRET fluorescence | inhibition, % at 18.7 µM | 360,000 tested, 0.46% active | AID 651710;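 active = every replicate showing at least 50% inhibition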
Alpha artifact = counter-screen for NSD2 inhibitors: AlphaScreen artifacts | shares compounds with NSD2 HMT inh | AlphaScreen artifact counterscreen, preloaded methylated H4 peptide | AC35, µM (titrated, usually from 10 µM), inactives show top-dose activity change, negative = signal loss | 1,500 tested, 9.4% active | AID 1053174; call rule not given here
* = called active by the depositor; / = no result shown; [ ] = dose if it differs, or a comment.

SMILES | Casp6 inh | AF4-AF9 inh | NSD2 HMT inh | miR-122 sensor | RAD52 anneal inh | Alpha artifact
O=C(c1ccccc1F)N(Cc1cccs1)C1CCS(=O)(=O)C1 (configuration not stated) | 3 | -3 | 85* | -2 | -20 | -2%
O=C(c1ccc(S(=O)(=O)N2CCOCC2)cc1)N(c1cccc(Cl)c1)C1C=CS(=O)(=O)C1 (configuration not stated) | -2 | -1 | 83* | / | -7 | -6%
Cc1c(C#N)c(N)nc(Cl)c1C#N | 7 | 0 | -9 | / | -27 | /
FC(F)Oc1ccc(NC(=S)NCc2ccccc2)cc1 | 1 | 3 | 0 | / | -4 | /
C=CCn1c2ccccc2n2nc(C)c(=O)nc12 | / | / | 2 | 0 | / | /
COC(=O)COc1ccc(S(=O)(=O)NCC2CCCO2)cc1Cl (configuration not stated) | / | / | 51* | -3 | / | 1%
O=C(c1cc(-c2ccc(Cl)cc2)n(-c2ccc(Cl)cc2)n1)N1CCOCC1 | / | / | 58* | 8 | / | -2%
COc1ccccc1-c1ccc2c(c1)O[C@H](CN(C)Cc1ccc3c(c1)OCO3)[C@H](C)CN([C@H](C)CO)S2(=O)=O | -2 | 6 | / | 9[16.7 µM] | 21 | /
COCCNC(=O)CN(C(=O)CCC(=O)Nc1nccs1)c1ccc2c(c1)OCO2 | -2 | -1 | 67* | -2 | -7 | -3%
Cc1cccc(NC(=O)CCN2CCCCC2)c1 | -2 | -14 | 66* | 0 | 0 | -5%
CCNc1ccccc(C(=O)/C=C/c2ccc3c(c2)OCO3)c1=O | / | / | 66* | 7 | / | -5%
COc1ccccc1C=CC(=O)C=Cc1ccccc1OC | -1 | 6 | 1 | / | -9 | /
O=C(C[C@H]1CC[C@@H]2[C@H](COC[C@H](O)CN2C(=O)c2ccc3c(c2)OCO3)O1)NC1CCCC1 | / | / | / | 2[16.7 µM] | / | /
C[C@@H]1CN([C@@H](C)CO)C(=O)c2cc(NC(=O)Nc3ccccc3)ccc2O[C@@H]1CN(C)S(=O)(=O)c1ccc(Cl)cc1 | -3 | 1 | / | 41[16.7 µM] | 16 | /
CC(=O)c1c(NCc2ccccc2)nc(=O)n(-c2ccccc2)c1C | / | / | -1 | -17 | / | /
C[C@]12CC[C@H](O)CC1=CCC1C2CC[C@@]2(C)C1CC[C@@H]2NC(=O)[C@@H](N)CO (some centres not stated) | 0 | -6 | 4 | / | -1 | /
Cc1noc(C)c1S(=O)(=O)Nc1ccc2c(c1)CC(=O)N([C@@H](C)CO)C[C@H](C)[C@@H](CN(C)CC1CC1)O2 | 3 | -4 | / | -7[16.7 µM] | 9 | /
CCN(CC)CCCN(Cc1cc2cc3c(cc2[nH]c1=O)OCO3)C(=S)NCCCOC | -1 | 2 | 75* | 5 | -1 | -2%
Cc1ccc(NC(=S)Nc2cccc3cnccc23)cc1 | 80* | 3 | 101* | 8 | -2 | 0%
CCCCc1nnc(NC(=O)CSc2nc(O)c(Cc3ccccc3)c(=O)[nH]2)s1 | 5 | -2 | 13 | / | 3 | /
COCc1[nH][nH]c(=O)c1C=Nc1ccccc1 | / | / | 0 | 1 | / | /
O=C1C(Cl)=C(NCCc2ccccc2)C(=O)c2ccccc21 | 44* | -5 | 81* | / | 1 | -18%
CCn1cc(/C=N\NC(=O)C2(C)CC2(Cl)Cl)c(C)n1 (configuration not stated) | / | / | 63* | -1 | / | 2%
Cn1c(COc2ccc(Cl)cc2)nnc1SCC(=O)NC1CCCCC1 | / | / | 51* | 0 | / | 1%
COC(=O)c1ccc(-n2nnnc2SCC(=O)NCc2cccc(C(=O)O)c2)cc1 | / | / | 107* | 9 | / | 3%
Cc1ccn2c(Nc3ccccc3C)c(-c3ccccn3)nc2c1 | -1 | / | 39 | 18 | 28 | /
COc1cc(NC(=O)c2ccccc2)c(OC)cc1NC(=O)CSc1[nH]c(=O)cc(C)c1C#N | 1 | -1 | 130* | 1 | -9 | -6%
N=C1/C(=C\c2coc3ccccc3c2=O)C(=O)N=C2SC(c3ccncc3)=NN12 | 41* | -4 | 98* | -5 | -239 | -3%
CCOc1cc2c(C#N)c(N3CCOCC3)nc(N)c2c(N)n1 | / | / | 70* | -5 | / | 1%
